Test results from the supplement of paper PMC7156485.

Test system: HCC1569
Experiment: H1.0 immunofluorescence intensity relative to DMSO (% of DMSO); higher = stronger H1.0 induction, active = 140 or more
Conditions: concentration: 10 µM; 24 h
Procedure, shortened: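 Cell number or H1.0 nuclear intensity appears as percent of the plate control, based on the median of replicates. Measurements came from HCC1569 and TDF cells exposed in triplicate to compounds at 10 µM for 24 h at 37 °C, then imaged in six fields per well at ×10. Positional effects were smoothed out of HCC1569 values.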
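Note: TDF is a line of transformed human dermal fibroblasts of mesenchymal origin.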

H1.0 immunofluorescence intensity, inactive:
C[n+]1cc2c3c(ccc2c2ccc4cc5c(cc4c21)OCO5)OCO3 [Sanguinarine] 114
CCCOc1ccc(C=C2SC(=O)NC2=O)cc1 [PIM1/2 Kinase Inhibitor VI] 98.1
O=C(O)CN(CCN(CC(=O)O)CC(=O)O)CCN(CC(=O)O)CC(=O)O [Diethylenetriaminepentaacetic acid] 94.6
O=[N+]([O-])c1cccc2cn[nH]c12 [7-Nitroindazole] 92.6
O=C(NC(CO)C(O)c1ccc([N+](=O)[O-])cc1)C(Cl)Cl (stereo unspecified) [Chloramphenicol] 112
O=C(O)[C@H]1C[C@H](C(=O)O)N1 (relative stereo) [trans-Azetidine-2,4-dicarboxylic acid] 90.5
